Targets with a hit are over-represented here; the source holds about 7,900 in all. About 0.6% of all pairs of compound and target were hits. A number with no mark means an inactive call.
compound: Cc1sc2c(c1C)C(c1ccc(Cl)cc1)=N[C@@H](CC(=O)OC(C)(C)C)c1nnc(C)n1-2; assay: log2 fold change, soluble protein after heating vs DMSO (PISA); higher = thermal stabilisation; K562 cells, 10 uM, 30 min; active = over 0.2 and 3.5 SD of the protein, either way, in both replicates (recomputed)
Summary of the method: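 K562 cells at 2×10^6 cells/mL were treated with 10 μM compound for 30 min. Aliquots were heated for 3 min across 48°C-58°C, pooled, and extracted in PBS with 0.5% NP-40 at 4°C; soluble protein was the supernatant after 21,000xg for 90 min. Soluble protein was quantified by TMTpro 16plex LC-MS/MS with channel sums equalised, and reported as log2 fold change in thermal stability against DMSO controls, with values from duplicates.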

Sequence of UniProt Q6QNY0 (Q6QNY0 whole entry, looked up): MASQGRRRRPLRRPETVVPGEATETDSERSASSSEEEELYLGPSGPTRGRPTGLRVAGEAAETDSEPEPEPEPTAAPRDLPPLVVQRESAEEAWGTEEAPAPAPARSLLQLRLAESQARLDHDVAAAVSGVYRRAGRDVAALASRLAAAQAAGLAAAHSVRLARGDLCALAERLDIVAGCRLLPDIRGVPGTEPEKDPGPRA
Sequence of UniProt Q13795 (Q13795 whole entry, looked up): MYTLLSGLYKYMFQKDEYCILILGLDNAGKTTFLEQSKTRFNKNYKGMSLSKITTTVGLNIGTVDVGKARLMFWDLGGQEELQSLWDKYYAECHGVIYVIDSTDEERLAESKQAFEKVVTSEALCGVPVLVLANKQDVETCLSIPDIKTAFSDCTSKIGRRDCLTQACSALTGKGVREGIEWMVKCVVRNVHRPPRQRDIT
Sequence of UniProt Q10589 (Q10589 whole entry, looked up): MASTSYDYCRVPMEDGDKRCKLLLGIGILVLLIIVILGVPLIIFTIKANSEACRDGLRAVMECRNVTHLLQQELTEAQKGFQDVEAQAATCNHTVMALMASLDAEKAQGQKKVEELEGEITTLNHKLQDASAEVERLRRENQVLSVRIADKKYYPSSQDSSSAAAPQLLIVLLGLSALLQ
Sequence of UniProt Q8N6H7 (Q8N6H7 whole entry, looked up): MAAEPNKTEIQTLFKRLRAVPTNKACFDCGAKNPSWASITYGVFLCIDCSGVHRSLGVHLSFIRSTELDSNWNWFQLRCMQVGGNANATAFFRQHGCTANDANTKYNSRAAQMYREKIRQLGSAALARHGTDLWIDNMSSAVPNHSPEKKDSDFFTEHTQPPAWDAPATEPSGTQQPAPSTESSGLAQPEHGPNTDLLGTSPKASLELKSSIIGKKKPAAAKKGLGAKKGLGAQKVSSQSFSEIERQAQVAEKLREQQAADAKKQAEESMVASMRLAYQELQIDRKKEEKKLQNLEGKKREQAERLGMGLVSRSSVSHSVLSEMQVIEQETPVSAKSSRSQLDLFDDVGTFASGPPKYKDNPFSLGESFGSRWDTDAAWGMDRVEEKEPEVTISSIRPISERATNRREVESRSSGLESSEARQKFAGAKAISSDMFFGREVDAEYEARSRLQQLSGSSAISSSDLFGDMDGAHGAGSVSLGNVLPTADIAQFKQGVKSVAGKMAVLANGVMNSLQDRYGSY
Sequence of UniProt Q9Y312 (Q9Y312 whole entry, looked up): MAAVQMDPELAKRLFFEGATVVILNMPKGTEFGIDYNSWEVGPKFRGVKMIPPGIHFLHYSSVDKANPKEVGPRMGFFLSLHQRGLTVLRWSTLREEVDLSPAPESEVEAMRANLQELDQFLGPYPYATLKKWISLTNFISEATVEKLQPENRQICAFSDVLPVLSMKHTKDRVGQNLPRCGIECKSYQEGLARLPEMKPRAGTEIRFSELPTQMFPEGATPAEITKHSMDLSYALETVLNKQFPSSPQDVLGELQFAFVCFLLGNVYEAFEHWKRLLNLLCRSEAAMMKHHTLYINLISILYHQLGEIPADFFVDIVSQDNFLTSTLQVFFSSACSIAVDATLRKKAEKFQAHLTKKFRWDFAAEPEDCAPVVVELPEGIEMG
Sequence of UniProt Q7L1Q6 (Q7L1Q6 whole entry, looked up): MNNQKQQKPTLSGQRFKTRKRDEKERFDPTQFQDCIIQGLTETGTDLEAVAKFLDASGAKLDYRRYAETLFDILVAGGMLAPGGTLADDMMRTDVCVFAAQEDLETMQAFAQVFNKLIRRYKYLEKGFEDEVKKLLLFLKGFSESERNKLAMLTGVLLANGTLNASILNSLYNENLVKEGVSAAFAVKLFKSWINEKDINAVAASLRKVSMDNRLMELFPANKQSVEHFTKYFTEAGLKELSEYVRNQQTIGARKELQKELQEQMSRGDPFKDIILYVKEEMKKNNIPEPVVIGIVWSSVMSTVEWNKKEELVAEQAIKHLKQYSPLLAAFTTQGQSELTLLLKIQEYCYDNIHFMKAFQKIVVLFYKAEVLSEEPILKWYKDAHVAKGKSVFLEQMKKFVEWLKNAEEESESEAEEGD
Sequence of UniProt O14981 (O14981 whole entry, looked up): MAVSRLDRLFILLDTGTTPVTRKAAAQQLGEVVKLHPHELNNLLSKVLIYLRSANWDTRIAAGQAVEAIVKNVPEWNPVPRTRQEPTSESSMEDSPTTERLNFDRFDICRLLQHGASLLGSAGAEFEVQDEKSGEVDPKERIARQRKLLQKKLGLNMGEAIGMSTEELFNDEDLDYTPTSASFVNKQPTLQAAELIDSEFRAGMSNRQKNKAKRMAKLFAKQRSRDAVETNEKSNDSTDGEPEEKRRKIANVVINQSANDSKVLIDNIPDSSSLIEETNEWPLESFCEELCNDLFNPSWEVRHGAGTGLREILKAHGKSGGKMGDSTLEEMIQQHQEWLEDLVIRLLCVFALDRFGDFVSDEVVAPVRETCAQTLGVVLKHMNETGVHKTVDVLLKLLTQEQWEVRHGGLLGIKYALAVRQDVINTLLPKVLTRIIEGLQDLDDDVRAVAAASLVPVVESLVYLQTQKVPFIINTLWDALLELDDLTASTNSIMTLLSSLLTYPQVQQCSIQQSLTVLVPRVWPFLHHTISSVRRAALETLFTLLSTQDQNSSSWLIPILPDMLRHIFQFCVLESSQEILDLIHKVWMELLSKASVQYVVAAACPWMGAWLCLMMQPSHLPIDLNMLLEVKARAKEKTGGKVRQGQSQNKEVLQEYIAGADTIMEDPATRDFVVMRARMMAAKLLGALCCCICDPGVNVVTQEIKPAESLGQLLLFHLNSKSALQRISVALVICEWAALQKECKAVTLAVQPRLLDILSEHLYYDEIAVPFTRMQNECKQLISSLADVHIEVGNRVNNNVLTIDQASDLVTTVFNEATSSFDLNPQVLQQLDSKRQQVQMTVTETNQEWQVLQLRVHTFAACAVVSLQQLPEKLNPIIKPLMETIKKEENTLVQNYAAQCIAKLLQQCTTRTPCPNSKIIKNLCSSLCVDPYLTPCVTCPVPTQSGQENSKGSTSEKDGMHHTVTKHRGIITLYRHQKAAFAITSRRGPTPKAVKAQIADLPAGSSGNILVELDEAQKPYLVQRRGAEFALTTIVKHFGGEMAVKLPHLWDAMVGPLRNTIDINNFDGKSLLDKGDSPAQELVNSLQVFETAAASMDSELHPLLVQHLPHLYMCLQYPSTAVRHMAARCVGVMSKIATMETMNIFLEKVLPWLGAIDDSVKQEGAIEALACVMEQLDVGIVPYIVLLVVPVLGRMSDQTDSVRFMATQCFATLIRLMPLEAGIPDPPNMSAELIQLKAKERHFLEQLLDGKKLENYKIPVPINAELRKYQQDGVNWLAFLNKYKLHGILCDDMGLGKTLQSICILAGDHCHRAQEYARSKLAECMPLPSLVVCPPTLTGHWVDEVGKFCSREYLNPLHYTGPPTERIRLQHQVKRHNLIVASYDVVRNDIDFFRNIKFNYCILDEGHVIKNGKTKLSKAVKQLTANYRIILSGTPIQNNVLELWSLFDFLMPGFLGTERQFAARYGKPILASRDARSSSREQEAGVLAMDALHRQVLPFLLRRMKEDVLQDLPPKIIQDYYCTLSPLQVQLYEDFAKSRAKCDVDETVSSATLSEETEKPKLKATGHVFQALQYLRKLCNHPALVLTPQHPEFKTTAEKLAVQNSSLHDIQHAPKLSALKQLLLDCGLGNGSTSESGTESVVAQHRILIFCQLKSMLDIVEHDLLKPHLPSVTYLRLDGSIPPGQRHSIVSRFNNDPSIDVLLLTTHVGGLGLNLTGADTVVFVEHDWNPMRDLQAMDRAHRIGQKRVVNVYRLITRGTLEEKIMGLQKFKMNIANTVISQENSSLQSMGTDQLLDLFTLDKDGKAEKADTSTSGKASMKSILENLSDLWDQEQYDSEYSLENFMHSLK
Sequence of UniProt P08758 (P08758 whole entry, looked up): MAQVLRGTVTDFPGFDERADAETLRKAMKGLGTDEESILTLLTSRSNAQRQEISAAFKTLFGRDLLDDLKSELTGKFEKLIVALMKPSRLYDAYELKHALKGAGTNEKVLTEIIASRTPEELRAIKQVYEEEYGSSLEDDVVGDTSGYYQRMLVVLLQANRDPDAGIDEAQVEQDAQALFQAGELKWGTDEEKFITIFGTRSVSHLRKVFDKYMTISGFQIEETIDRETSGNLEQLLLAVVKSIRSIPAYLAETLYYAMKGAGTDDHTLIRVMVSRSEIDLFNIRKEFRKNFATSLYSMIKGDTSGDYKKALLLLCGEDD
Sequence of UniProt P63010 (P63010 whole entry, looked up): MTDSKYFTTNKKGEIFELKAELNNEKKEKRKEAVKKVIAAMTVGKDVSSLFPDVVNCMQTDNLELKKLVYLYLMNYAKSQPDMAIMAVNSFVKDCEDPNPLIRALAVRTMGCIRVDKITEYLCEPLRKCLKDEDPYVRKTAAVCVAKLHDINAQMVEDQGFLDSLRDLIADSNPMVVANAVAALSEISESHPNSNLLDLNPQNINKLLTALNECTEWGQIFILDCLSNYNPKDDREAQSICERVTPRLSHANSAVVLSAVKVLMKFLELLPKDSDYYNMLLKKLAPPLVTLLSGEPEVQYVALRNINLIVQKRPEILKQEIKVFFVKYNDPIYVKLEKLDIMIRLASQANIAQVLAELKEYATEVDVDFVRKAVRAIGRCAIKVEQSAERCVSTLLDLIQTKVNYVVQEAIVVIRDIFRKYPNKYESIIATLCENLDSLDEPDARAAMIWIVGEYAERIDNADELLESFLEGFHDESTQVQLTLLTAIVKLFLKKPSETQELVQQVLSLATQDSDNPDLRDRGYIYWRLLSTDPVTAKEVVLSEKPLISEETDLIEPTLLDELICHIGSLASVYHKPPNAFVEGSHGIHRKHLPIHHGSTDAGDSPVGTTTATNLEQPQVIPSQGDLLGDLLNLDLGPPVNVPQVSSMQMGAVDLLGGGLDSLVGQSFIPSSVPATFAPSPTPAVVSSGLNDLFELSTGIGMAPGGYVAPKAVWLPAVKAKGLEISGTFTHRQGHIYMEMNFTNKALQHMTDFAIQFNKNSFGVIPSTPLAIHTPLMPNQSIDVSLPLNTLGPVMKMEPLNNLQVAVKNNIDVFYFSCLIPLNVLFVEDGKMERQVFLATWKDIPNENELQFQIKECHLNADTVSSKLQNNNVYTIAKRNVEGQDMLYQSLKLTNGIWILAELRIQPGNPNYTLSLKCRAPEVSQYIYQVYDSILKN

Row | Target | log2 fold change
1 | ALDH9A1 isoform 3 (UniProt P49189) | -0.019
2 | AP2A1 (UniProt O95782) | 0.047
3 | ACP2 (UniProt P11117) | -0.023
4 | ATIC (UniProt P31939) | -0.041
5 | BTAF1 (UniProt O14981) | 0.005
6 | ATP1A4 (UniProt Q13733) | 0.036
7 | ADPRHL2 (UniProt Q9NX46) | -0.057
8 | ABHD17A isoform 2 (UniProt Q96GS6) | -0.148
9 | ATP5IF1 (UniProt Q9UII2) | -0.013
10 | BCCIP isoform 2 (UniProt Q9P287) | -0.035
11 | AP2A2 isoform 2 (UniProt O94973) | 0.048
12 | BST2 (UniProt Q10589) | 0.068
13 | BZW1 isoform 3 (UniProt Q7L1Q6) | -0.044
14 | AGPAT3 isoform 3 (UniProt Q9NRZ7) | -0.048
15 | ACO2 (UniProt Q99798) | -0.023
16 | ARAF (UniProt P10398) | 0.022
17 | ATP1B3 (UniProt P54709) | 0.002
18 | ANXA5 (UniProt P08758) | 0.021

Row | Target | log2 fold change
19 | ARHGAP1 (UniProt Q07960) | -0.005
20 | ADH5 (UniProt P11766) | -0.023
21 | ARFRP1 (UniProt Q13795) | -0.021
22 | BLOC1S3 (UniProt Q6QNY0) | -0.113
23 | BCAP29 isoform 2 (UniProt Q9UHQ4) | -0.008
24 | BPHL (UniProt Q86WA6) | 0.136
25 | AUP1 (UniProt Q9Y679) | -0.074
26 | ACACB (UniProt O00763) | 0.084
27 | BRAF (UniProt P15056) | -0.018
28 | ATP1A1 (UniProt P05023) | 0
29 | AP2B1 isoform 2 (UniProt P63010) | 0.03
30 | AKR1C3 (UniProt P42330) | -0.038
31 | AAR2 (UniProt Q9Y312) | 0.069
32 | ARFIP1 (UniProt P53367) | -0.065
33 | ADRM1 (UniProt Q16186) | -0.019
34 | AASDH (UniProt Q4L235) | -0.05
35 | ARFGAP2 (UniProt Q8N6H7) | -0.033
36 | ARL6IP6 (UniProt Q8N6S5) | 0.164

Source: the supplement of paper PMC10849652
